From PubChem
Pf growth 96h: P. falciparum growth inhibition at 96 hour, primary screen for plastid delayed-death inhibitors; Potency, µM (highest dose often 28.7 µM), for the others: at the top dose activity change, negative = inhibition, actives largely listed as inhibitors; P. falciparum luciferase reporter growth, 96 h; 320,000 tested, 6.9% active; also: potency is read from the fitted curve at half-maximal effect; % is scaled to controls: 0 for no effect and ±100 for the full control effect
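Luminescence readout: decreased luciferase signal marks inhibited growth of reporter-expressing P. falciparum in infected red cells (2% hematocrit, 0.05% parasitemia final), exposed to compound two generations (96 h, 37 C, 5% CO2).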
CHX counter: counter-screen hit for Shiga toxin inhibitors, cycloheximide | cell reporter, cycloheximide protein synthesis inhibition counterscreen | max response, % | 300,000 tested, 12% active; in the data active = max response mostly above about 13%, no sharp cut-off; inactive = mostly below about 14%; also: read at 38.3 µM for the half of the compounds with a filed dose; 0% is about no effect
HCMV antiviral: blocks human cytomegalovirus replication | HFF cells, HCMV-luciferase reporter, 72 h; hits give low values | activity change, negative = inhibition, % at 57.5 µM | 410,000 tested, 4.5% active; in the data active = activity change below about -60%; inconclusive = no clear call, values can overlap the other calls; inactive = above about -39%; also: % is scaled to controls: 0 for no effect and ±100 for the full control effect
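Screen run at 2 compound doses on HFFs infected with reporter HCMV, MOI 1 PFU/cell. Luciferase activity from cell lysates at 72 h post infection gave inhibition relative to buffer-only and Salinomycin wells.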
Pf growth 48h: P. falciparum growth inhibition at 48 hours (one generation). P. falciparum luciferase growth in erythrocytes, 48 h. Potency, µM (doses to about 28.7 µM), inactives show top-dose activity change, negative = inhibition, hits mostly inhibitors. 310,000 tested, 5.9% active; also: potency is read from the fitted curve at half-maximal effect; % is scaled to controls: 0 for no effect and ±100 for the full control effect
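Compounds are pin-transferred into medium, infected erythrocytes (2% hematocrit, 0.1% parasitemia final) are added, and plates sit one parasite generation at 37 C in 5% CO2. Detection reagent is then added and luminescence measured.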
Shiga inhibitor: Shiga toxin inhibition; 290,000 tested, 9.2% active; Vero cells, Shiga toxin protein synthesis inhibition reporter; inhibition, % at 38.7 µM; AID 2315; in the data active = inhibition mostly above about 28%, no sharp cut-off; inactive = mostly below about 43%; also: 0% is about no effect
Numbers without * were called inactive; i = inactive; ? = inconclusive; nt = not tested or not shown; [ ] = remark or other dose. In the library only some 20% were active in any assay of this set; here they are far more common. Unless noted, calls follow the shape of the dose curve; as a rule, active = well fitted inhibition curve with a large enough effect; inconclusive = small, poorly fitted or top-dose-only effect, or another doubt; inactive = no such curve, though single readings can be large or run the other way.

SMILES	Pf growth 96h	CHX counter	HCMV antiviral	Pf growth 48h	Shiga inhibitor
COc1ccc(OCc2ccc(-c3nc(C#N)c(NCc4ccc(F)cc4)o3)o2)cc1	nt	nt	-14	nt	nt
COc1ccc2c(=O)c3c(=O)n(CCc4ccccc4)c(C(C)C)nc3oc2c1	5.2µM*	-1	10	7.4µM*	-5
COC(=O)C1=C(c2ccc(F)cc2OCc2ccccc2)C[C@@H]2CC[C@H]1N2C(=O)NCCCOC(C)C	?	nt	-8	9.3µM*	nt
O=C(CP(=O)(c1ccccc1)c1ccccc1)Nc1nc2ccc(Cl)cc2s1	-4%	-1	9	?	7
O=C(Nc1ccc2nc(SCC(=O)N3CCc4ccccc43)sc2c1)c1ccc(Cl)cc1	nt	nt	-93*	nt	nt
O=C(CSc1ccc2nc(-c3ccccc3)cn2n1)Nc1ccccc1	nt	nt	71	nt	nt
COc1ccc(-c2cc(C(F)(F)F)n3ncc(C(=O)N4CCc5ccccc5C4)c3n2)cc1	25%	0	-19	9.3µM*	-5
Cc1cc(C(=O)CSc2nnc(-c3cccnc3)n2-c2ccccc2)c(C)n1CC1CCCO1 (stereo not given)	?	23*	24	nt	97
N#Cc1c(N)nc(SCC(=O)OCc2ccccc2)c(C#N)c1-c1ccco1	4.1µM*	-3	34	?	-3
Cc1oc2ccc(O)c(CN3CCCCC3C)c2c1C(=O)Nc1ccccc1 (stereo not given)	nt	nt	-29	nt	nt
CC1(C)Cc2c(c(N3CCOCC3)nc3snc(Br)c23)CO1	0.66µM*	-4	24	0.52µM*	-2
CN1CCCC(C(=O)c2ccc(-c3ccccc3)cc2)C1 (stereo not given)	?	23*	-11	?	34*
COc1ccc(C2C(C(=O)c3ccco3)=C(O)C(=O)N2c2nnc(C)s2)cc1 (stereo not given)	?	55*	39	22%	76*
C/C=C(\C)C(=O)OC1C(C)=C2C(C1OC(=O)CCCCC)C(C)(OC(C)=O)CC(OC(=O)CCC)C1(O)C2OC(=O)C1(C)O (stereo not given)	2.9µM*	-7	nt	4.1µM*	2
Cc1ccc2c(c1)C(=O)C(=O)N2CC1COc2ccccc2O1 (stereo not given)	11%	5	-67*	-18%	1
COc1cc2ncnc(Nc3cccc(Cl)c3)c2cc1OC	nt	-5	nt	nt	-8
Cc1cc2ccccc2c(=O)[nH]1	63%	-1	-15	27%	-3
CN(C(=O)c1ccc2c(=O)n3c(nc2c1)CCCCC3)c1ccccc1F	?	17*	-22	7%	-1
COc1ccc(-n2c(CN3CCN(c4ccc(F)cc4)CC3)nc3ccc([N+](=O)[O-])cc3c2=O)c(OC)c1	1%	-2	-92*	nt	25
O=C(Nc1ccc(N2CCOCC2)cc1)c1cn2ccccc2n1	28%	47*	15	22%	56*
CC[C@@H](C)[C@H](CNC)NC[C@@H](Cc1cccc2ccccc12)NCCc1cccc(C(F)(F)F)c1	7.4µM*	-8	-99*	?	-11
O=C(Nc1ccc(Br)cc1)c1cc(Br)cc(Br)c1O	-12%	42*	-99*	?	93*
COc1cccc(-n2c(=O)c3sccc3n(CC(=O)NCC3CCCO3)c2=O)c1 (stereo not given)	-23%	4	-20	1%	20
CCOC(=O)C1=C(C)NC(C)=C(C(=O)OCC)C1c1ccc(OC)c(OC)c1	nt	nt	85	nt	nt
Cc1cc(C)n2nc(SCC(=O)N(CC(C)C)c3c(N)n(CC(C)C)c(=O)[nH]c3=O)nc2n1	4%	-2	17	7%	-6
SMILES	Pf growth 96h	CHX counter	HCMV antiviral	Pf growth 48h	Shiga inhibitor
Cc1ccc(Cl)cc1NC(=O)C(NS(=O)(=O)c1ccc2c(c1)CCC(=O)N2)c1ccccc1 (stereo not given)	nt	nt	-10	nt	nt
CN(Cc1ccccc1)C(=O)c1ccc(NC(=O)Cc2ccc(NC(=O)C3CCCN(C(=O)C4CCCC4)C3)cc2)cc1 (stereo not given)	nt	nt	-13	nt	nt
Cc1ccc(/C=c2\sc3nc(-c4ccco4)nn3c2=O)o1	?	9	nt	10%	8
COC(=O)N1CCCCC1c1cc(C(=O)Nc2ccc(OC)cc2C)no1 (stereo not given)	nt	nt	1	nt	nt
CC1CCCN(C(=O)COc2ccc(-c3ccccc3)cc2)C1 (stereo not given)	11%	17	-21	20%	40*
Cc1ccc(S(=O)(=O)NC(=O)C2(C)CCN2C(=O)Cc2ccc(-c3ccccc3)cc2)cc1 (stereo not given)	nt	nt	31	nt	nt
CN(CCc1ccccc1)C(=O)c1ccc(NC(=O)Cc2ccc(NC(=O)C3CCN(C(=O)C4CCCCC4)CC3)cc2)cc1	nt	nt	-60*	nt	nt
CCC(C)Sc1nc2ccccc2c(=O)[nH]1 (stereo not given)	-51%	6	-6	?	16
CC(=O)Nc1ccc(NC(=O)CSc2nc3ccccc3o2)cc1	24%	17*	0	180%	115*
Cc1ccc(-c2nn(-c3ccccc3)c3[nH]c(=O)c(CNCc4ccccc4)cc23)cc1	-18%	-1	-26	1µM*	-3
O=C(Nc1ccc(CSc2ccccc2)cc1)c1ccco1	67%	46*	-84*	16%	96*
C=CCn1c(-c2ccc(S(=O)(=O)N3CCOCC3)cc2)csc1=Nc1ccccc1	12µM*	-2	-22	?	-8
CC(=O)N1N=C(c2cccnc2)CC1c1ccccc1O (stereo not given)	?	1	?	3%	-4
CCc1ccc(NC(=O)CSc2nc3ccccc3c(=O)n2CCCC(=O)N2CCCC2)cc1	-25%	-3	-66*	nt	-20
N/C(=N\OC(=O)c1cc(Cl)ccc1Cl)c1cccnc1	?	34*	222	nt	56
CC(=O)c1cn(CC(=O)Nc2ccccc2)c2ccccc12	nt	5	-73*	?	-13
C#CCN(CC=C)C(=O)c1ccc(OC2CCN(S(=O)(=O)N(C)C)CC2)cc1	?	37*	34	2%	62*
O=c1[nH]c(CSc2ccccn2)nc2c1oc1ccccc12	25%	49*	-23	i	91*
CCOC(=O)c1ccc(NC(=O)N2CCN(C(=O)c3ccco3)CC2)cc1	?	-4	?	?	-5
O=C(Cn1nnc(N2CCOCC2)n1)NN=Cc1ccccc1Cl	nt	nt	-13	nt	nt
COc1ccc(NC(=O)Cn2c(C)cc3ccccc3c2=O)c(OC)c1	nt	nt	18	nt	nt
Cn1c(CO)cnc1SCC(=O)c1ccc(Br)cc1	8%	10	-3	18%	44
O=C(NC1CCCC1)C1c2ccccc2OCC(=O)N1Cc1cccnc1 (stereo not given)	nt	nt	-11	nt	nt
COc1cc(C(=O)N/N=C/c2sccc2C)cc(OC)c1OC	-13%	-2	-87*	-13%	26
COC(=O)c1ccc(NC(=O)CSc2nc3cccnc3n2C)cc1	117%	-3	-18	?	-12
COc1ccc2[nH]c(C)c(CCNCc3cc(OC)c4c(c3)OCO4)c2c1	?	nt	-17	7.4µM*	nt
O=C(NCCS(=O)(=O)N1CCN(c2cccc(Cl)c2)CC1)c1ccc2c(c1)OCO2	18%	nt	7	7%	nt
